About 83,000 compounds went through this panel and 20% of them were active in at least one assay; those are over-represented in the sample as a whole.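 The endpoint reported here, percent growth, reads 100 for growth as untreated, 0 for no net growth and -100 for all cells dead.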 A number with no mark means an inactive call. The source made the active and inactive calls. The calls were made as follows: active = growth percent below 10; inactive = the rest.
Tests used:
Assay in all cases: NCI-60 one-dose screen, 48 h (100 = growth as untreated, 0 = no growth, -100 = all killed)
Settings in all cases: 10 µM unless noted
[1] = test system: SR leukemia
[2] = test system: OVCAR-8 ovarian
[3] = test system: OVCAR-5 ovarian
[4] = test system: SK-OV-3 ovarian
[5] = test system: IGROV1 ovarian
[6] = test system: OVCAR-3 ovarian
[7] = test system: HS 578T breast
[8] = test system: NCI/ADR-RES ovarian
[9] = test system: T-47D breast
[10] = test system: BT-549 breast
[11] = test system: SW-620 colon
[12] = test system: MCF7 breast
[13] = test system: HCT-116 colon
[14] = test system: HCC-2998 colon
[15] = test system: KM12 colon
[16] = test system: OVCAR-4 ovarian
[17] = test system: MDA-MB-435 melanoma
[18] = test system: RPMI-8226 leukemia

SMILES	growth [1] [%]	growth [2] [%]	growth [3]	growth [4]	growth [5]	growth [6]	growth [7]	growth [8]	growth [9]	growth [10]	growth [11]	growth [12]	growth [13]	growth [14]	growth [15]	growth [16]	growth [17]	growth [18]
CCOC(=O)C1=C(N)Oc2c(sc3c(CC)cccc23)C1c1ccc(F)cc1 (stereo not drawn)	27.2	45.2	56.2%	50.6%	29.3%	-6.19% (active)	23.9%	32.2%	26.8%	73.6%	22.3%	10.2%	25.5%	61.4%	24%	–	–	–
c1cc(NCCc2ccncc2)nc(-n2cnc3ccccc32)c1	58.2	–	98%	97.2%	73.1%	96.2%	98.2%	90.7%	80.4%	98.4%	94.2%	84.2%	81.7%	104%	53.3%	96.7%	95.8%	–
CCOC(=O)c1nc(Nc2ccc(C(C)=O)cc2)sc1C	–	103	99.5%	107%	103%	105%	105%	101%	93%	106%	101%	92.9%	99.8%	114%	101%	96.4%	100%	103%
Nc1cc2c(cc1Br)-c1cc(Cl)ccc1C2=O	–	99.3	91.8%	98.7%	74.2%	96.5%	98.6%	106%	91.7%	121%	109%	57.9%	96.1%	114%	98.6%	99.9%	117%	88.7%
CC(=O)Oc1ccccc1C(=O)N=C1[Se]CCCN1C(=O)c1ccccc1OC(C)=O	–	47	90.8%	141%	11.7%	7.64% (active)	24.9%	29%	85.2%	-97.2% (active)	88.4%	15.7%	-8.29% (active)	104%	30.5%	78.8%	-18.9% (active)	80.8%
O=C(/C=C/c1sc(Cl)nc1Cl)c1ccc(Br)cc1	–	90	95.3%	105%	68.5%	40%	93.5%	104%	91.1%	97.3%	47.7%	27.9%	57.4%	52.1%	77.2%	108%	98.4%	30.9%
COc1ccc(-c2nn(C(=O)c3cc(OC)c(OC)c(OC)c3)c3cc(N)ccc23)cc1	–	15.9	39.2%	31.5%	23.9%	0.527% (active)	35%	15.6%	59.9%	21.5%	31.6%	6.74% (active)	5.15% (active)	25.1%	12.4%	58.1%	5.29% (active)	21.7%
Clc1ccc(C(/C=C/c2sc(Cl)nc2Cl)=N/Nc2cc(Cl)cc(Cl)c2)cc1	–	104	104%	98.9%	89.7%	103%	98.3%	104%	98.2%	115%	106%	100%	106%	112%	105%	100%	101%	98.1%
COc1ccc(/C=C(\C#N)n2nnc3c(F)cccc32)cc1	–	16.3	15.7%	39%	13.2%	-34% (active)	-4.6% (active)	0.281% (active)	16.1%	45.4%	15.6%	18.8%	8.75% (active)	1.33% (active)	7.96% (active)	37.8%	-78.4% (active)	17.9%
CCC12CCC[N+]3([O-])CCC4(C(=Nc5ccccc54)C(O)(C(=O)OC)C1)C23 (stereo not drawn)	–	102	93.6%	103%	138%	106%	92.7%	103%	94.8%	102%	95.4%	116%	94.5%	97.8%	99.6%	106%	112%	99.9%
N#C/C(=C\c1cccc2cnccc12)n1nnc2cccc(F)c21	–	41.7	31.8%	90.2%	26.5%	35.3%	47.1%	23.8%	23.5%	17%	21.5%	19.3%	10.4%	42.7%	62.1%	38.7%	29%	6.88% (active)
CC(=O)CC(c1ccccc1)c1c(C)[nH]c2ccccc12 (stereo not drawn)	–	97.4	94.2%	104%	91.5%	95.9%	84.6%	93.6%	99.5%	112%	92.1%	96.2%	89.6%	110%	100%	100%	100%	94.4%
CN(C)c1ccc2nc3ccc(=[N+](C)C)c([N+](=O)[O-])c-3sc2c1	–	12.7	-7.81% (active)	59.2%	20%	-12.5% (active)	37%	7.62% (active)	10.3%	40.5%	24.4%	7.94% (active)	20.7%	42.7%	34.6%	0.851% (active)	41.9%	21.5%
Nc1nc(-c2cccc3ccccc23)cc2ccccc12	–	17.9	20.9%	8.91% (active)	-48.5% (active)	-32.2% (active)	-4.65% (active)	2.9% (active)	43.7%	39.2%	19.4%	7.69% (active)	10.8%	-5.78% (active)	5.93% (active)	61.4%	-64.8% (active)	4.38% (active)
CNc1nc2c(s1)C(c1cc(F)ccc1F)CC(=O)N2 (stereo not drawn)	–	91.3	89.7%	71.9%	73.7%	55.6%	70%	71.7%	63.6%	80.5%	30.9%	36.5%	53.5%	88.1%	52.9%	83.2%	-51.6% (active)	87.3%
CCN1C(=O)N(CC)C2Nn3c(s/c(=C4\C(=O)Nc5ccccc54)c3=O)=NC21 (stereo not drawn)	–	43.6	66.4%	75.8%	52.3%	10.5%	34.7%	73%	45.8%	65.3%	27.6%	29.1%	31.8%	88%	33%	54.9%	-51% (active)	53.2%
C#C[C@]1(O)CC[C@H]2[C@@H]3CC=C4c5sc(Nc6cc(F)ccc6F)nc5CC[C@]4(C)[C@H]3CC[C@@]21C	–	18.4	2.88% (active)	-1.09% (active)	-33.5% (active)	-22.7% (active)	-10.8% (active)	7.49% (active)	-16.6% (active)	12.3%	-61.1% (active)	-23.8% (active)	-44.2% (active)	-78.8% (active)	-41.2% (active)	23%	-28.2% (active)	-28.3% (active)
Cn1cc(C(=O)c2nc(-c3cn(C)c4ccc(F)cc34)no2)c2cc(F)ccc21	–	95.5	85.9%	81%	77.8%	98.4%	87%	102%	91.2%	106%	90.6%	47.3%	98.1%	84.6%	95.2%	90.8%	111%	91.1%

— PubChem BioAssay (NCI)
